Test results as given in PubChem BioAssay AID1159580 (chemical genetic matrix, 2015).
In all, about 5,500 compounds went through this assay and about 2,000 (36%) were called active. Inconclusive results (about 18%) are left out. No stated cut-off is given here; in the data, active means normalized growth mostly below about 0.91 (no sharp cut-off); inconclusive means no clear call, values can overlap the other calls; inactive means mostly above about 0.92. The list shows a part of the results.

Test: chemical genetic growth profiling, strain panel (AID 1159580);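 further: tested at 20 µM; growth read once vehicle control cultures reached saturation at 30 °C; 1 = growth at the plate median or of vehicle wells; lower values mean less growth of the strain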
Conditions: growth OD

Measured: normalized growth

c1ccc(OCCOc2ccccn2)nc1
inactive: S. cerevisiae deletion strains, locus YAL013W, strain DEP1, hits give low values 1.03 | S. cerevisiae deletion strains, locus YBR229C, strain ROT2, hits give low values 0.999 | S. cerevisiae deletion strains, locus YCL061C, strain MRC1, hits give low values 0.992 | S. cerevisiae deletion strains, locus YDL101C, strain DUN1, hits give low values 1.01 | S. cerevisiae deletion strains, locus YDL134C, strain PPH21, hits give low values 0.994 | S. cerevisiae deletion strains, locus YDR150W, strain NUM1, hits give low values 0.972 | S. cerevisiae deletion strains, locus YEL061C, strain CIN8, hits give low values 1 | S. cerevisiae deletion strains, locus YGR078C, strain PAC10, hits give low values 1 | S. cerevisiae deletion strains, locus YHR030C, strain SLT2, hits give low values 1.06 | S. cerevisiae deletion strains, locus YHR087W, strain rtc3, hits give low values 0.992 | S. cerevisiae deletion strains, locus YJR043C, strain POL32, hits give low values 0.995 | S. cerevisiae deletion strains, locus YJR075W, strain HOC1, hits give low values 1 | S. cerevisiae deletion strains, locus YKL190W, strain CNB1, hits give low values 0.998 | S. cerevisiae deletion strains, locus YLR039C, strain RIC1, hits give low values 0.999 | S. cerevisiae deletion strains, locus YLR058C, strain SHM2 (second series), hits give low values 0.996 | S. cerevisiae deletion strains, locus YLR085C, strain ARP6, hits give low values 1 | S. cerevisiae deletion strains, locus YLR262C, strain YPT6, hits give low values 1.05 | S. cerevisiae deletion strains, locus YML094W, strain GIM5, hits give low values 1.01 | S. cerevisiae deletion strains, locus YMR219W, strain ESC1, hits give low values 1.01 | S. cerevisiae deletion strains, locus YMR263W, strain SAP30, hits give low values 0.985 | S. cerevisiae deletion strains, locus YMR307W, strain GAS1, hits give low values 0.959 | S. cerevisiae deletion strains, locus YNL128W, strain TEP1, hits give low values 1 | S. cerevisiae deletion strains, locus YNL153C, strain GIM3, hits give low values 0.997 | S. cerevisiae deletion strains, locus YNL298W, strain CLA4 (second series), hits give low values 0.978 | S. cerevisiae deletion strains, locus YNL322C, strain KRE1, hits give low values 1.01 | S. cerevisiae deletion strains, locus YNR030W, strain Alg12, hits give low values 1 | S. cerevisiae deletion strains, locus YPL055C, strain LGE1, hits give low values 0.982 | S. cerevisiae deletion strains, locus YPL241C, strain CIN2, hits give low values 0.988 | S. cerevisiae deletion strains, locus YPR135W, strain CTF4, hits give low values 1.13 | S. cerevisiae strains, strain wild type, hits give low values 1
